# The list is not random: actives were taken first. Their share in the collection is about 3%.
# pPAFAH FP inh = inhibitors of human plasma PAF acetylhydrolase (pPAFAH); Q13093; recombinant pPAFAH, FP-rhodamine probe fluorescence polarization; inhibition, % at 3.39 µM; hit rate 1.5% among 330,000;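 active = inhibition above the mean inhibition across the screen plus 3 SD, cut at about 25% in these data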;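 note: inhibitors block binding of the rhodamine activity-based probe so polarization drops; 0% = enzyme with DMSO and 100% = wells lacking pPAFAH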
# PAFAH1B3 inh = PAFAH1B3 (human) inhibition; Q15102; recombinant PAFAH1B3, FP-rhodamine probe, fluorescence polarization; inhibition, % at 3.39 µM; hit rate 0.28% among 340,000; AID 492972;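 active = inhibition above the screen-wide average of all tested compounds plus 3 SD, cut at about 25% in these data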;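 note: 0% = enzyme with DMSO only and 100% = wells lacking PAFAH1B3 protein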
# Target sequence (Q15102 whole entry, looked up): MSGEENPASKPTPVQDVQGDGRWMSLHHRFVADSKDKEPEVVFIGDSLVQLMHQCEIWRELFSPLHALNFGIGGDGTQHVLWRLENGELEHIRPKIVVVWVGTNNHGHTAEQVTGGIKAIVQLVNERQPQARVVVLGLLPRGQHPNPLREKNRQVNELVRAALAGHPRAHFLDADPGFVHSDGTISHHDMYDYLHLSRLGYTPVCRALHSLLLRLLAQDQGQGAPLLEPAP
# PAFAH1B2 inh = blocks human PAF acetylhydrolase 1b catalytic subunit 2; P68402; recombinant PAFAH1B2, FP-rhodamine activity probe, fluorescence polarization; inhibition, % at 3.39 µM; hit rate 1.2% among 340,000; AID 492953;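 active = inhibition above the mean of all tested compounds plus 3 SD, cut at about 24% in these data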;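 note: 0% = enzyme with DMSO and 100% = wells lacking PAFAH1B2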
# Target sequence (P68402 whole entry, looked up): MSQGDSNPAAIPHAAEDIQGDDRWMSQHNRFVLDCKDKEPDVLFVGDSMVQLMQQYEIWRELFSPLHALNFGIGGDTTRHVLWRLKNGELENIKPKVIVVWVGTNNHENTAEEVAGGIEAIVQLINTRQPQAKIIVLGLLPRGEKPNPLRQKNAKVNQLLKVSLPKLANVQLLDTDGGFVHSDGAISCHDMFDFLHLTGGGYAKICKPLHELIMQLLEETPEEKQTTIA
# DAGLB inhibitor = diacylglycerol lipase beta (human) inhibition; Q8NCG7; HEK293T DAGLB membrane lysate, EnzChek fluorogenic substrate; inhibition, % at 5.17 µM; hit rate 0.059% among 340,000; in the data active = inhibition above about 34%;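 note: 0% = enzyme with vehicle and 100% = wells lacking enzyme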
# PAFAH2 FP inh = PAFAH2 (human) inhibition | AID 492956 | hit rate 0.99% among 340,000 | recombinant PAFAH2, FP-rhodamine activity probe, fluorescence polarization | Q99487 | inhibition, % at 3.39 µM;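 active = inhibition above the mean over all tested compounds plus 3 SD, cut at about 30% in these data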;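 note: inhibitors block probe labeling of enzyme so polarization drops; 0% = enzyme with DMSO and 100% = wells lacking PAFAH2 protein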
# ATG4B inh = inhibitors of human ATG4B cysteine protease | Q9Y4P1 | ATG4B cleavage of LC3-PLA2, NBD-HPC fluorescence, 1 h | inhibition, % at 8.33 µM | hit rate 0.51% among 340,000 | AID 504462; in the data active = inhibition above about 40%
# * hit, by the source's call; x = no result shown.
SMILES,pPAFAH FP inh,PAFAH1B3 inh,PAFAH1B2 inh,DAGLB inhibitor,PAFAH2 FP inh,ATG4B inh
Cc1ccc(C(c2nnnn2Cc2ccccc2)N2CCN(Cc3ccccc3)CC2)cc1 (stereo not drawn),-1.6,1.4,30.9*,-6.6,-0.1,-3.8
C[C@@H]1COC(=O)[C@H](Cc2ccc(F)cc2)C/C=C\C[C@@H](CC(=O)NCCO)C(=O)N1,0.2,5.9,32.9*,-1.5,1.4,0.7
Cc1ccc(CSCCNS(=O)(=O)c2ccc(C)cc2)cc1,8.3,0.7,24.8*,-17.0,0.7,0.6
CC(=O)N1C(C)(C)CC(=NOC(=O)c2ccc(C)cc2)CC1(C)C,25.1*,9.8,0.4,3.0,82.6*,-6.1
Cc1cc(C)c(NC(=O)CNC(=O)COC(=O)/C=C/c2cccs2)c(C)c1,26.8*,8.0,5.2,5.2,8.1,2.1
COc1cc(OC)nc(-n2ncc(Br)c(Br)c2=O)n1,5.8,14.0,2.8,-8.3,-3.8,-1.4
COc1ccc2oc(C(=O)Nc3ccc(N4CCOCC4)cc3)c(C)c2c1,52.3*,4.4,3.4,3.9,12.6,0.8
CCOc1ccc(/C=C2\CCCc3c2nc2ccccc2c3C(=O)O)cc1OC,16.0,27.6*,5.9,-165.0,19.0,x
O=C1CC2(CCCCC2)Oc2ccc(Cl)cc21,-2.3,10.6,5.2,-10.1,-5.9,3.0
CCOC(=O)C1=C(CC)Nc2ccccc2N=C1NC(=O)Nc1ccc(Cl)c(Cl)c1,-60.1,-58.1,-35.9,-2.8,-97.4,61.6*
COc1ccc(NS(=O)(=O)c2ccc3oc(Nc4ccc5c(c4)OCCO5)nc3c2)cc1,26.1*,12.3,11.8,1.6,2.9,-1.6
C/C(=N\OCC(=O)OCC(=O)N(C)c1ccccc1)c1ccc2c(c1)OCO2,4.4,9.7,4.1,1.9,7.8,-6.8
Cn1c(=N)n(CC(=O)c2ccc(F)cc2)c2ccccc21,3.2,12.2,-3.0,-2.9,3.9,-1.5
CN(C)S(=O)(=O)c1ccc(F)c(C(=O)Nc2ccccc2C(=O)NC2CC2)c1,-0.9,-2.8,1.6,-4.2,-0.8,1.2
COc1cccc(S(=O)(=O)Nc2ccc3c(c2)OCCO3)c1,x,13.0,0.7,-1.1,0.3,-1.1
O=C(O)CCCNc1cc(N2CCC3(CC2)OCCO3)c2noc3c2c1C(=O)c1ccccc1-3,75.5*,x,x,x,x,x
CC(=O)c1nnn(-c2cccc(C#N)c2)c1C,4.9,-3.7,4.8,0.6,-15.3,-5.3
C/C(=N\Nc1ccc([N+](=O)[O-])cc1)c1ccc(C#N)cc1,1.0,5.4,-5.9,3.1,-14.8,-6.9
O=S(=O)(c1ccc(Cl)cc1)N1CCCC1c1nc2ccccc2s1 (stereo not drawn),30.3*,-0.6,6.6,-4.4,-1.2,-0.6
CC(C)(C)c1ccc(OCC(=O)NNC(=S)NC(=O)c2ccccc2[N+](=O)[O-])c(Br)c1,29.3*,6.2,38.9*,11.5,11.6,11.7
CCOC(=O)C1=CN(Cc2cccc(-c3ccc4c(c3)OCO4)c2)S(=O)(=O)N(C)C1C (stereo not drawn),3.1,3.3,0.1,-15.4,-1.2,10.0
CC1Cc2c([nH]c(=O)n(-c3ccccc3)c2=O)O1 (stereo not drawn),x,5.8,4.1,2.7,7.6,-5.4
N#CCC(=O)NNC(=S)NC(=O)C(c1ccccc1)c1ccccc1,10.2,8.0,29.0*,7.2,-3.9,-12.3
Cc1ccc2[nH]cc(CCNS(=O)(=O)c3ccc(F)cc3)c2c1,x,5.8,27.3*,-2.6,3.7,3.0
C/C(=N/NC(=O)c1ccc(C)nc1)c1ccc2c(c1)CCCC2,-0.8,5.7,3.8,-3.1,-11.5,-5.9
SMILES,pPAFAH FP inh,PAFAH1B3 inh,PAFAH1B2 inh,DAGLB inhibitor,PAFAH2 FP inh,ATG4B inh
O=C1/C(=C\c2ccco2)SC(=S)N1c1ccc(O)cc1,33.8*,2.4,-0.7,-56.0,-5.6,1.5
COc1ccccc1NC(=O)COC(=O)c1ccccc1OCC(=O)Nc1ccc(SC(F)F)cc1,2.7,1.3,0.2,-6.1,4.4,0.8
N#CC1=C(N)c2ccccc2CC12CCCCC2,7.1,-5.0,34.8*,2.6,4.3,8.6
C#CCOCCOCCOCCNc1nc(N2CCN(C(=O)CCCCCCCCCCNC(=O)[C@H]([C@@H](C)CC)n3cc(CCCCN=C(N)N)nn3)CC2)nc(N2CCN(C(=O)CCCCCCCCCCNC(=O)[C@H](CCCN=C(N)N)n3cc(C[C@@H](C)CC)nn3)CC2)n1,-1.0,x,x,x,x,x
CC(C)CNC(=O)CSc1ccc(Cl)cc1,2.8,-1.8,25.8*,-0.5,2.5,-1.0
CCC(c1ccc(O)c(O)c1)C(CC)c1ccc(O)c(O)c1 (stereo not drawn),x,-4.1,27.1*,2.7,-2.4,-4.6
O=C(CSCc1ccco1)c1ccc(Cl)s1,25.3*,x,x,x,x,x
COc1ccc(CCn2c(=O)c3cccnc3n(Cc3cccc([N+](=O)[O-])c3)c2=O)cc1OC,-0.4,-0.5,2.7,0.0,-4.8,0.5
COc1cc(C(c2c(C)[nH][nH]c2=O)c2c(C)[nH][nH]c2=O)ccc1OC(=O)c1cccc([N+](=O)[O-])c1,5.1,2.9,3.7,2.4,8.9,5.7
C[C@H]1CN([C@@H](C)CO)C(=O)c2cccc(NC(=O)Nc3ccc(C(F)(F)F)cc3)c2O[C@H]1CN(C)C,29.7*,10.4,3.1,-10.2,-13.4,-1.7
CC(=O)Nc1ccc(Br)c2ccccc12,-1.5,7.9,3.0,2.5,7.2,-9.2
CC(=O)NC(=S)NNC(=O)C(c1ccccc1)c1ccccc1,3.1,-2.9,6.6,-0.8,5.8,0.4
Cc1c(NC(=O)c2cc3ccccc3o2)c(=O)n(-c2ccccc2)n1C,-0.8,8.7,4.4,-2.4,6.4,-2.0
COc1ccc(/C=C2\CCCc3c2nc2ccccc2c3C(=O)O)cc1OC,7.5,x,x,x,x,x
CCc1ccc(C(=O)/C=C/c2ccc([N+](=O)[O-])o2)cc1,26.7*,-0.4,1.5,1.3,0.7,8.9
COc1cc(/C=C/c2ccc3c(Br)cc(Br)c(O)c3n2)ccc1O,34.4*,21.6,6.5,8.5,5.9,-6.3
Cc1nn(-c2ccccc2)c2nc(N)c(C#N)c(-c3ccc(O)c(O)c3)c12,30.8*,32.3*,3.6,8.0,9.8,-10.9
CCCc1cc(=O)[nH]c2nnc(SCC(=O)Nc3nccs3)n12,-2.6,7.6,-0.9,0.2,3.6,-3.1
O=C(COc1coc(CN2CCc3ccccc32)cc1=O)NCCc1ccccc1,4.3,5.1,28.0*,0.6,1.5,-9.3
Cc1ccc(C)c(C(=O)COC(=O)c2cc([N+](=O)[O-])ccc2NCCO)c1,4.9,8.3,1.8,-1.8,2.0,2.8
COc1cc(-c2c(C#N)c(N)nc3c2c(C)nn3-c2ccc(C)c(C)c2)cc(OC)c1OC,-13.4,-4.6,-2.1,-2.0,-4.7,10.9
O=C(COC(=O)c1cc(Br)ccc1O)Nc1ccc2c(c1)OCCO2,3.3,10.4,1.9,-4.1,3.6,-7.7
Cn1ccc(C(=O)OCC(=O)c2ccccc2)n1,1.4,8.2,0.3,0.4,6.4,5.0
